Hits are enriched below; roughly 6.6% of the tested compounds scored in any of these assays.
TGFb inhibitor – TGF-b pathway inhibition. HepG2 CAGA-GFP TGF-b/SMAD3 reporter, GFP fluorescence, 18 h; TGF-beta stimulated, 500 pg/mL final. Potency, µM (series often up to 46.1 µM), inactives show at the top dose activity, negative = inhibition, usual class: inhibitors. actives 1.2% (n = 410,000). AID 588855; also: % is scaled to controls: 0 for no effect and ±100 for the full control effect; nearly all actives have a fitted effect of over 65% in size
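GFP signal (ex488/em500-530) from TGF-beta-stimulated HEPG2 CAGA-GFP cells, 500 pg/mL final, 18 h at 37 degrees C in DMEM plus 1% FBS, normalized to unstimulated and DMSO-stimulated controls.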
KB-3-1 tox – KB-3-1 parental cell cytotoxicity; KB-3-1 viability, CellTiter-Glo ATP luminescence, 72 h; AID 1347075; actives 1.4% (n = 400,000); Potency, µM (series often up to 46.1 µM), hits mostly cytotoxic; also: % is scaled to controls: 0 for no effect and ±100 for the full control effect; nearly all actives have a fitted effect of over 60% in size
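Cytotoxicity in the drug-sensitive parental line KB-3-1 was scored as loss of CellTiter-Glo luminescence following 72 h incubation with compound. Values come from curve fitting of normalized concentration-response data.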
HT1080 IDH1KD tx – HT-1080 IDH1 knockdown cell toxicity (counter line). Potency, µM (highest dose often 46.1 µM), for inactives: at the highest dose activity, negative = toxicity, most hits filed as cytotoxic. actives 2% (n = 360,000). HT-1080 IDH1 knockdown viability, ATP luminescence, 48 h;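 also: 0% = DMSO wells and -100% = cell-free medium wells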
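Using the IDH1-knockdown HT-1080 line run in the same batch and compound series as the NT line, viability after 48 h at 37 °C was determined by CellTiter-Glo luminescence and expressed as % activity.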
HepG2 tox – HepG2 cytotoxicity, counter-screen for TGF-b inhibitors | actives 0.76% (n = 410,000) | Potency, µM (titrated, usually from 46.1 µM), for inactives: at the highest dose activity change, negative = cytotoxicity, actives largely listed as cytotoxic | HepG2 CAGA-GFP viability, ATP luminescence, 18 h
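CellTiter-Glo luminescence gave cytotoxicity after 18 hours at 37 degrees C. The cells were HepG2 CAGA-GFP in 1% FBS DMEM, stimulated with 500 pg/mL TGF-beta after compound addition. %Activity was normalised to no-cell wells (complete cell-killing) and DMSO (no toxicity), and curves were fitted and classified.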
KB-V1 cytotox – kills drug-selected multidrug resistant KB-V1 cells. actives 3.4% (n = 400,000). AID 1347076. KB-V1 MDR cells viability, CellTiter-Glo, 72 h. Potency, µM (top dose mostly 46.1 µM), actives largely listed as cytotoxic; also: % is scaled to controls: 0 for no effect and ±100 for the full control effect; nearly all actives have a fitted effect of over 60% in size
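Cytotoxicity toward P-gp-expressing KB-V1 cells was determined as loss of CellTiter-Glo luminescence after 72 h at 37 degrees C. Compounds were tested in quantitative HTS format across a concentration range, with curves fitted to normalized data.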
HT1080NT lethal – kills 2HG-producing HT-1080-NT fibrosarcoma cells; actives 1.6% (n = 360,000); AID 686970; HT-1080-NT fibrosarcoma viability, CellTiter-Glo ATP luminescence, 48 h; Potency, µM (titrated, usually from 46.1 µM), for inactives: at the highest dose activity, negative = less viability, hits mostly cytotoxic;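 also: NT is the 2HG producing partner of a matched IDH1 knockdown line; 0% = DMSO-treated cells and -100% = media-only wells without cells; nearly all actives have a fitted effect of over 55% in size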
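A 48-hour cytotoxicity screen used HT-1080-NT cells plated 2 hours before compound delivery. ATP-based CellTiter-Glo luminescence measured viability, normalized to DMSO and no-cell controls.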
Active calls of the source: *. Calls follow the shape of the dose curve; as a rule, active = well fitted curve in the direction sought with a large enough effect; inconclusive = small, poorly fitted or top-dose-only effect, or another doubt; inactive = no such curve, though single readings can be large; an effect the other way counts as inactive or inconclusive. Potency is read from the fitted curve at half-maximal effect.

Screening CCN(Cc1cc2cc(C)ccc2[nH]c1=O)C(=O)c1cccc(OC)c1 returned TGFb inhibitor -7%, KB-3-1 tox inactive, HT1080 IDH1KD tx -8%, HepG2 tox -5%, KB-V1 cytotox 9.2µM* and HT1080NT lethal 1%.
COCC(C)n1c(C)cc(C(=O)COC(=O)c2cc(=O)[nH]c3ccccc23)c1C (stereo not given) was read as TGFb inhibitor -3%, KB-3-1 tox inactive, HT1080 IDH1KD tx -5%, HepG2 tox -23%, KB-V1 cytotox 21µM* and HT1080NT lethal 1%.
Screening O=C(NCCc1ccccc1)c1ccc2c(c1)CCN2S(=O)(=O)c1ccccc1 returned TGFb inhibitor 13%, KB-3-1 tox inactive, HepG2 tox -2% and KB-V1 cytotox inactive.
Cc1cc(N2CCOCC2)nc(N2CCOCC2)c1C#N was read as TGFb inhibitor 10%, KB-3-1 tox inconclusive, HT1080 IDH1KD tx 1%, HepG2 tox 0%, KB-V1 cytotox 7.3µM* and HT1080NT lethal 15%.
`Nc1c(C(=O)Nc2ccccc2Cl)nnn1Cc1cccc(Cl)c1` gave TGFb inhibitor -3%, KB-3-1 tox inactive, HepG2 tox -18% and KB-V1 cytotox inactive.
C[n+]1c2n(c3ccccc31)N=C(c1ccccc1)CS2 was read as TGFb inhibitor inconclusive, KB-3-1 tox 2.9µM*, HT1080 IDH1KD tx inconclusive, HepG2 tox -40%, KB-V1 cytotox inactive and HT1080NT lethal inconclusive.
`O=C(N/N=C\c1ccc([N+](=O)[O-])s1)c1cncc(Br)c1` gave TGFb inhibitor 6.3µM*, KB-3-1 tox 5.8µM*, HT1080 IDH1KD tx 6.5µM*, HepG2 tox 3.5µM*, KB-V1 cytotox inactive and HT1080NT lethal inconclusive.
`COc1cc(Cl)c(C)cc1NC(=O)CCc1c(C)nc2cc(-c3cccc(F)c3)nn2c1C` gave TGFb inhibitor -6%, KB-3-1 tox inactive, HepG2 tox -6% and KB-V1 cytotox inactive.
Screening CCOC(=O)C1=C(CN2CCN(c3ccccc3F)CC2)NC(=O)NC1c1ccc(Cl)cc1 (stereo not given) returned TGFb inhibitor -9%, KB-3-1 tox inactive, HepG2 tox -7% and KB-V1 cytotox inactive.
`Cc1cccc(-c2nnc(-c3cccc(NC(=O)Cc4cccs4)c3)o2)c1` gave TGFb inhibitor -27%, KB-3-1 tox inactive, HT1080 IDH1KD tx inconclusive, HepG2 tox -10%, KB-V1 cytotox 21µM* and HT1080NT lethal inconclusive.
For O=C(c1cc(N2C(=O)C3C4CCC(C4)C3C2=O)ccc1Cl)N1CCN(c2ccc(F)cc2)CC1 (stereo not given) the results were TGFb inhibitor -4%, KB-3-1 tox inconclusive, HT1080 IDH1KD tx -4%, HepG2 tox 4%, KB-V1 cytotox 2.6µM* and HT1080NT lethal -2%.
`Cc1ccnc(NC(=O)CN(C)S(=O)(=O)c2cccc3nsnc23)c1` gave TGFb inhibitor -11%, KB-3-1 tox inactive, HT1080 IDH1KD tx 3%, HepG2 tox 4%, KB-V1 cytotox inconclusive and HT1080NT lethal 6%.
CC1(C)CC(NNCCC#N)=CC(=[N+]2CCCC2)C1 was read as TGFb inhibitor -3%, KB-3-1 tox inactive, HT1080 IDH1KD tx 0%, HepG2 tox -14%, KB-V1 cytotox inactive and HT1080NT lethal -13%.
Cc1ccc2nc(N(CCCN(C)C)C(=O)c3ccc(S(=O)(=O)N4CCc5ccccc5C4)cc3)sc2c1 was read as TGFb inhibitor inconclusive, KB-3-1 tox inconclusive, HT1080 IDH1KD tx 13µM*, HepG2 tox -105%, KB-V1 cytotox 21µM* and HT1080NT lethal inconclusive.
For COC(=O)CN1C(=O)CSc2ccc(S(=O)(=O)Nc3cccc(Cl)c3C)cc21 the results were TGFb inhibitor inconclusive and HepG2 tox -25%.

High-throughput results as filed in PubChem BioAssay.
